# In PubChem BioAssay (NCATS):
# Records with an inconclusive call do not appear. A call without a number means that no potency is given here. Activity calls are given as the source filed them. Calls follow the shape of the dose curve; as a rule, active = well fitted inhibition curve with a large enough effect; inconclusive = small, poorly fitted or top-dose-only effect; inactive = flat fitted curve, though single readings scatter.
# System: AA1029
# Experiment: qHTS profiling for inhibitors of Plasmodium falciparum proliferation (AID 504749); also: nearly all actives have a fitted effect of over 60% in size
# Conditions: P. falciparum in erythrocytes, SYBR Green DNA, 72 h; series mostly up to 28.7 µM
# Outline: (§1)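 Readout was DNA-dye fluorescence from lysed cultures, ex 485/em 535 nm. Parasitized red cells had grown 72 h with compound; data scaled between 0.29 uM artemisinin and DMSO wells and corrected using vehicle-only plates.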
# Potency is read from the fitted curve at half-maximal effect.
row,SMILES,Potency
1,C[C@H](N)Cc1ccccc1,inactive
2,C[C@]12C=CC(=O)C=C1CC[C@@H]1C2CC[C@]2(C)OC(=O)CCC12 (some centres undefined),inactive
3,OCC(O)[C@H]1O[C@@H]2O[C@H](C(Cl)(Cl)Cl)O[C@@H]2[C@H]1O (some centres undefined),inactive
4,CC1(C)[C@@H](C=C(Cl)Cl)[C@@H]1C(=O)OCc1c(F)c(F)cc(F)c1F,inactive
5,CC1(C)S[C@@H]2[C@H](N)C(=O)N2C1C(=O)O (some centres undefined),inactive
6,C=C1Nc2ccccc2C(=O)N1c1ccccc1C,inactive
7,CC1OC(O[C@H]2C[C@@H](O)[C@]3(CO)[C@@H]4C(CC[C@]3(O)C2)[C@@]2(O)CC[C@H](C3=CC(=O)OC3)[C@@]2(C)C[C@H]4O)C(O)C(O)C1O (some centres undefined),inactive
8,O=[N+]([O-])OC1CO[C@H]2C(O[N+](=O)[O-])COC12 (some centres undefined),inactive
9,CCOC(=O)/C=C(C)/C=C/CC(C)CCCC(C)C (centres undefined),inactive
10,[S]=[Sb][S][Sb]=[S],inactive
11,CN1C2CCC1C(C(=O)O)C(OC(=O)c1ccccc1)C2 (centres undefined),inactive
12,C[C@@H]1CC[C@H]2[C@@H](C)C(=O)O[C@@H]3OC4(C)CC[C@@H]1C32OO4 (some centres undefined),11.2 nM (active)
13,Cc1ccc2c(c1)[C@@H]1CN(C)CC[C@H]1N2,inactive
14,Nc1nc(O)c(-c2ccccc2)o1,inactive
15,C=CC[N+]1(C)CCC23c4c5ccc(O)c4O[C@H]2C(=O)CC[C@@]3(O)C1C5 (some centres undefined),inactive
16,OC[C@@H](O)[C@H]1O[C@@H]2OC(C(Cl)(Cl)Cl)O[C@H]2[C@H]1O (some centres undefined),inactive
17,CCCCCCC(=O)O[C@H]1CC[C@H]2[C@@H]3CCC4CC(=O)C=C(C)[C@]4(C)[C@H]3CC[C@]12C (some centres undefined),inactive
18,Cc1cc(C)cc(C(=O)OC2CC3CCC(C2)N3C)c1 (centres undefined),inactive
19,CCCN1CCCC2Cc3nc(N)ncc3CC21 (centres undefined),inactive
20,COc1ccc2c3c1O[C@H]1[C@@H](O)C=C[C@H]4C(C2)NCCC341 (some centres undefined),inactive
21,CCCCCC(O)C1C(=O)OC(C)C(O)\C=C/C=C\C=C/C=C\C=C(\C)C(O)C(O)C(O)CC(O)CC(O)CC(O)CC(O)CC1O (centres undefined),inactive
22,CCCCCc1cc(O)c2c(c1)OC(C)(C)C1CC=C(C)CC21 (centres undefined),2820 nM (active)

# System: AS120
# Experiment: as above
# Conditions: P. falciparum in erythrocytes, SYBR Green DNA, 72 h; series mostly up to 28.7 µM
# Outline: as §1
row,SMILES,Potency
1,C[C@H](N)Cc1ccccc1,inactive
2,C[C@]12C=CC(=O)C=C1CC[C@@H]1C2CC[C@]2(C)OC(=O)CCC12 (some centres undefined),inactive
3,OCC(O)[C@H]1O[C@@H]2O[C@H](C(Cl)(Cl)Cl)O[C@@H]2[C@H]1O (some centres undefined),inactive
4,CC1(C)[C@@H](C=C(Cl)Cl)[C@@H]1C(=O)OCc1c(F)c(F)cc(F)c1F,inactive
5,CC1(C)S[C@@H]2[C@H](N)C(=O)N2C1C(=O)O (some centres undefined),inactive
6,C=C1Nc2ccccc2C(=O)N1c1ccccc1C,inactive
7,CC1OC(O[C@H]2C[C@@H](O)[C@]3(CO)[C@@H]4C(CC[C@]3(O)C2)[C@@]2(O)CC[C@H](C3=CC(=O)OC3)[C@@]2(C)C[C@H]4O)C(O)C(O)C1O (some centres undefined),inactive
8,O=[N+]([O-])OC1CO[C@H]2C(O[N+](=O)[O-])COC12 (some centres undefined),inactive
9,CCOC(=O)/C=C(C)/C=C/CC(C)CCCC(C)C (centres undefined),inactive
10,[S]=[Sb][S][Sb]=[S],inactive
11,CN1C2CCC1C(C(=O)O)C(OC(=O)c1ccccc1)C2 (centres undefined),inactive
12,C[C@@H]1CC[C@H]2[C@@H](C)C(=O)O[C@@H]3OC4(C)CC[C@@H]1C32OO4 (some centres undefined),7.1 nM (active)
13,Cc1ccc2c(c1)[C@@H]1CN(C)CC[C@H]1N2,inactive
14,Nc1nc(O)c(-c2ccccc2)o1,inactive
15,C=CC[N+]1(C)CCC23c4c5ccc(O)c4O[C@H]2C(=O)CC[C@@]3(O)C1C5 (some centres undefined),inactive
16,OC[C@@H](O)[C@H]1O[C@@H]2OC(C(Cl)(Cl)Cl)O[C@H]2[C@H]1O (some centres undefined),inactive
17,CCCCCCC(=O)O[C@H]1CC[C@H]2[C@@H]3CCC4CC(=O)C=C(C)[C@]4(C)[C@H]3CC[C@]12C (some centres undefined),inactive
18,Cc1cc(C)cc(C(=O)OC2CC3CCC(C2)N3C)c1 (centres undefined),inactive
19,CCCN1CCCC2Cc3nc(N)ncc3CC21 (centres undefined),inactive
20,COc1ccc2c3c1O[C@H]1[C@@H](O)C=C[C@H]4C(C2)NCCC341 (some centres undefined),inactive
21,CCCCCC(O)C1C(=O)OC(C)C(O)\C=C/C=C\C=C/C=C\C=C(\C)C(O)C(O)C(O)CC(O)CC(O)CC(O)CC(O)CC1O (centres undefined),inactive
22,CCCCCc1cc(O)c2c(c1)OC(C)(C)C1CC=C(C)CC21 (centres undefined),2240 nM (active)
